These results are taken from publication PMC4336329 (PLoS ONE, 2015).

Each structure is given as a SMILES string. The whole screen tested about 310,000 compounds, of which about 14,000 (4.5%) showed an effect of 50% or more. The effect is printed as a negative number. Many of the other results were omitted from the sample, so strong results are more common in it than they were.
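Further: peak tail current of the secondary pulse compared with the same well before compound.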

human ether-à-go-go-related gene (hERG) potassium channel, sequence (Q12809 whole entry, looked up): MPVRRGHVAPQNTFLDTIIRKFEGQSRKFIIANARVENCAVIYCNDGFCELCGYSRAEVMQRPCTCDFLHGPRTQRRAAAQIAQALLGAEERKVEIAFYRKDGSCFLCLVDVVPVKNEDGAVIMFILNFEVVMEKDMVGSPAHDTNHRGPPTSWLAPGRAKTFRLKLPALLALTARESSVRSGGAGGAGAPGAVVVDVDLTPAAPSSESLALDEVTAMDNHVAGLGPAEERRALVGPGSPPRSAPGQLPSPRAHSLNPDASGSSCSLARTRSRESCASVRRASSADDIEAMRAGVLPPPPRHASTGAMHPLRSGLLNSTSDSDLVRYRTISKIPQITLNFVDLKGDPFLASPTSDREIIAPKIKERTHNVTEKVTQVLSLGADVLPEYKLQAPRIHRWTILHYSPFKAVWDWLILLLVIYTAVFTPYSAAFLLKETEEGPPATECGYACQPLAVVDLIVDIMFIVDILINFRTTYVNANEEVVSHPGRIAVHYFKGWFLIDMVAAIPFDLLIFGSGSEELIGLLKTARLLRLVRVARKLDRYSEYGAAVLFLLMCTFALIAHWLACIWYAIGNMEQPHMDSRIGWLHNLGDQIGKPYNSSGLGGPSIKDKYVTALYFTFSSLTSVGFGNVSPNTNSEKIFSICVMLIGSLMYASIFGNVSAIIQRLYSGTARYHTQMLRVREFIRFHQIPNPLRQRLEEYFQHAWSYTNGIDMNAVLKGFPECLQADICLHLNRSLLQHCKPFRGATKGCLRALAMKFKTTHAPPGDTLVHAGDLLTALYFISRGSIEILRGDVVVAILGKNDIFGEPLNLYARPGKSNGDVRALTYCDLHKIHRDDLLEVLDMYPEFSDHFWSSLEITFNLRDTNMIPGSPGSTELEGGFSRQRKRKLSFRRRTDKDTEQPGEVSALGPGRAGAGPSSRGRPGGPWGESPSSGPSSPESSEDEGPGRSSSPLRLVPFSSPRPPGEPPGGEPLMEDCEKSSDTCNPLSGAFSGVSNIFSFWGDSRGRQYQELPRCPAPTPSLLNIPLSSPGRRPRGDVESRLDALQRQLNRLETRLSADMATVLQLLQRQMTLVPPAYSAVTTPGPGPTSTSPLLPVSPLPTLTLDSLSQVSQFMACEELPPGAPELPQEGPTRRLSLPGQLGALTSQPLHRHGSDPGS

This assay has as its target human ether-à-go-go-related gene (hERG) potassium channel (human, UniProt Q12809). The experiment in a line: primary screen, population patch clamp on CHO cells stably expressing hERG; higher = less effect of the substance.
Take `COc1ccccc1C(=O)NC(=O)CSc1nc2nc(C)cc(C)n2n1`: the “hERG current change (%, negative = inhibition) at 10uM” value is reported as 0.704%.
For `CN1CCN(CC(O)COC(c2ccc(Cl)cc2)c2ccc(Cl)cc2)CC1.Cl` (stereo not drawn), the “hERG current change (%, negative = inhibition) at 10uM” value was -69.3%.
Consider `CC(NC(=O)CN1CCN(c2cccc(Cl)c2)CC1)c1ccccc1` (stereo not drawn), for which the “hERG current change (%, negative = inhibition) at 10uM” value is 4.34%.
With `CC1(C)CC(=O)c2ccc(O)cc2O1`, the “hERG current change (%, negative = inhibition) at 10uM” value turned out to be 4.03%.
As for `CN1CCN(CC(O)COCc2ccc3c(c2)OCO3)CC1.Cl` (stereo not drawn), the “hERG current change (%, negative = inhibition) at 10uM” value is recorded as 6.52%.
For the compound `O=C(c1ccc(OC2CCN(C/C=C/c3ccc(F)cc3)CC2)cc1)N1CCCC1`, the “hERG current change (%, negative = inhibition) at 10uM” value is -75.5%.
In the case of `COc1ccc(CCNC(=O)CSc2nnc(-c3ccccc3)c3ccccc23)cc1OC` it was -20%; in that of `CCCCNC(=O)c1sc2nc(C)cc(COC)c2c1-n1cccc1`, -10.7%; in that of `CCOC(=O)N1CCC(N2Cc3cccc(C(=O)Nc4ccc(CC)cc4)c3C2=O)CC1`, -42.6%.
As to `CN(C)c1ccc(CNn2cnnc2SCC(=O)NC(C)(C)C)cc1`, the “hERG current change (%, negative = inhibition) at 10uM” value is 23.4%.
`Cc1cc(C(=O)NC2CC(C)(C)Cc3c2cnn3-c2ccc(F)cc2)no1` (stereo not drawn): the “hERG current change (%, negative = inhibition) at 10uM” value is reported as -32.8%.
Take `O=C(CCCn1cnc([N+](=O)[O-])n1)Nc1cccc(O)c1`: the “hERG current change (%, negative = inhibition) at 10uM” value is recorded as 9.95%.
As for `S=C(Nc1cccc(Cl)c1)NC1CC2CCCC(C1)N2C1CCCC1` (stereo not drawn), the “hERG current change (%, negative = inhibition) at 10uM” value was 19%.
For `CSc1cccc(CN2CCCC(CNC(=O)c3ccc(F)cc3)C2)c1` (stereo not drawn), the “hERG current change (%, negative = inhibition) at 10uM” value was -74.1%.
Take `COc1ccccc1CCc1nnc(CCC(=O)NCCOc2cccnc2)o1`: the “hERG current change (%, negative = inhibition) at 10uM” value is 7.9%.
For the compound `Cc1cc(=O)oc2cc(NC(=O)C3CC(=O)N(Cc4ccccc4)C3)ccc12` (stereo not drawn), the “hERG current change (%, negative = inhibition) at 10uM” value is recorded as 5.29%.
With `CC1(c2nnc(-c3ccc(Cl)cc3)o2)CC(c2cccc(Cl)c2)=NO1` (stereo not drawn) the figure was 13.7%; with `O=C(Nc1nnc(-c2ccco2)s1)c1ccccc1`, 8.26%; with `S=C(NCc1ccc(Cl)c(Cl)c1)Nc1ccc2c(c1)OCO2`, -6.19%.
With `CCSc1nnc(-c2cccnc2)n1Cc1ccco1`, the “hERG current change (%, negative = inhibition) at 10uM” value is recorded as -7.73%.
Consider `COCCN(CCOC)C(=O)COC(=O)c1ccc(Cl)c(S(=O)(=O)N(C)c2ccccc2)c1`, for which the “hERG current change (%, negative = inhibition) at 10uM” value worked out at -48.4%.
On to `COc1cc(NC(=O)NS(=O)(=O)c2ccc(C)cc2)cc(OC)c1`, for which the “hERG current change (%, negative = inhibition) at 10uM” value is -1.04%.
As to `O=C(Nc1ccc(Cl)cc1)N1CCN(c2ccc3nnc(-c4ccc(F)cc4)n3n2)CC1`, the “hERG current change (%, negative = inhibition) at 10uM” value was -28.3%.
As to `Cc1nnc(SCC(=O)c2ccc(Cl)cc2)s1`, the “hERG current change (%, negative = inhibition) at 10uM” value is given as -9.82%.
For the compound `O=C(c1cc(-c2ccc(Cl)cc2Cl)on1)N1CCCC1`, the “hERG current change (%, negative = inhibition) at 10uM” value is -0.203%.
In the case of `O=C(NC1CC1)C1=C[C@H](c2ccc(Br)cc2)C[C@H](OCc2ccc(CO)cc2)O1` it was -71.1%; in that of `CC1(C)Cc2cccc(OCC(=O)N3CCN(c4ccccc4Cl)CC3)c2O1`, -64.3%; in that of `COc1ccc(CCNS(=O)(=O)c2ccc3c(c2)CCN3C(=O)C2CC2)cc1OC`, 0.919%.
In the case of `CS(=O)(=O)N1CCC(C(=O)Nc2cccc(F)c2)CC1` it was 15.2%.
In the case of `CCn1c(=N)n(CC(=O)c2cccc(OC)c2)c2ccccc21` it was -16.6%; in that of `CNc1nc(-c2c(C)n(C)c3ccc(OC)cc23)cs1`, 19.2%; in that of `COc1ccc(C(=O)NCCCSc2ccccc2)cc1F`, 8.32%.
For `O=C(CCC(=O)N1CCN(S(=O)(=O)c2ccc(Cl)cc2)CC1)NCc1ccccc1`, the “hERG current change (%, negative = inhibition) at 10uM” value is -14.8%.
As for `O=C(c1cc([N+](=O)[O-])ccc1N1CCN(S(=O)(=O)c2ccc(Cl)c(Cl)c2)CC1)N1CCOCC1`, the “hERG current change (%, negative = inhibition) at 10uM” value was -52.4%.
`Cn1c(=O)c2c(SCc3ccccn3)nc(C3CC3)nc2n(C)c1=O`: the “hERG current change (%, negative = inhibition) at 10uM” value was 6.51%.
Take `CC(NC(=S)Nc1ccccc1Cl)C(c1cccs1)N1CCCC1` (stereo not drawn): the “hERG current change (%, negative = inhibition) at 10uM” value was found to be -10.2%.
Consider `CC(=O)c1c(C)n(CCc2ccc(Cl)cc2)c2ccc(O)cc12`, for which the “hERG current change (%, negative = inhibition) at 10uM” value is on record as 20.8%.
In the case of `Br.CCCn1c(=N)n(CC(=O)c2ccc(Cl)c(Cl)c2)c2ccccc21`, the “hERG current change (%, negative = inhibition) at 10uM” value is -51.5%.
As for `COc1ccc(OC)c(NC(=O)CCc2nnc3ccc(NCc4ccco4)nn23)c1`, the “hERG current change (%, negative = inhibition) at 10uM” value was determined as -15.2%.
As for `N#Cc1ccccc1NCC(=O)N1CCN(S(=O)(=O)c2ccccc2)CC1`, the “hERG current change (%, negative = inhibition) at 10uM” value is reported as -1.49%.
On to `CCN1C(=O)C(CC(=O)Nc2ccc(OC)cc2)N(CCCN2CCN(c3ccc(F)cc3)CC2)C1=S` (stereo not drawn), for which the “hERG current change (%, negative = inhibition) at 10uM” value is on record as -37.6%.
Take `O=C(NCc1ccco1)c1cccn2c(=O)c3sccc3nc12`: the “hERG current change (%, negative = inhibition) at 10uM” value is listed as -68.4%.
With `O=C(NC1CC1)C1=C[C@@H](c2ccccc2)C[C@@H](OCc2ccc(CO)cc2)O1`, the “hERG current change (%, negative = inhibition) at 10uM” value is -38.3%.
In the case of `COc1ccc(CN2CCN(c3ccccc3OC)CC2)c(OC)c1.O=C(O)C(=O)O` it was -64.2%; in that of `Cc1ccc(OCCN2CCN(C(=O)CCC(=O)Nc3nnc(CC(C)C)s3)CC2)cc1`, -43.5%.
Regarding `C[N+](C)(C)CC(=O)Nc1ccc(Cl)cc1C(=O)c1ccccc1.[Br-]`, the “hERG current change (%, negative = inhibition) at 10uM” value amounted to 21.4%.
Consider `CNC(=O)c1cn(-c2ccc(Cl)cc2)c(=O)c2ccccc12`, for which the “hERG current change (%, negative = inhibition) at 10uM” value is recorded as -9.43%.
With `O=C(O)C(=O)O.c1ccc(Cc2ccc(OCCCNC3CCCC3)cc2)cc1` the figure was -58.9%; with `CCN1CCN(CCCN(Cc2ccco2)C(=S)Nc2cccc(Cl)c2C)CC1`, -61.2%; with `Cc1ccnc2c(N3C(=O)C4C5c6ccccc6C(c6ccccc65)C4C3=O)cccc12` (stereo not drawn), -2.78%.
With `CCc1c(C)[nH]c2c1C(=O)C(CN1CCOCC1)CC2.Cl` (stereo not drawn) the figure was -7.67%; with `CC(C)C(CO)N1CCN(Cc2ccccc2)CCC1=O` (stereo not drawn), 4.74%; with `COc1cc(NC(=O)CSc2nc(C)c(C)c(C)n2)c(C)cc1[N+](=O)[O-]`, 0.898%.
For `COc1ccc(-n2c(SCC(=O)Nc3ccccc3)nc3c(c2=O)SCC3)cc1`, the “hERG current change (%, negative = inhibition) at 10uM” value was -18.7%.
